# Screening results (PubChem BioAssay)
# Only some compounds are listed: those with a hit (about 3.2% of all), similar ones and a draw of the others.
# EphB4 ephrin blk: EphB4-ephrin-B2 interaction antagonism. EphB4 LBD / TNYL-RAW-Alexa532 peptide, fluorescence polarization. inhibition, % at 7 µM. 0.15% of 97,000 active. AID 720;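 active = inhibition above the screen-wide mean inhibition plus 3 SD, cut at about 15% in these data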
# Target sequence (P54760 whole entry, looked up, the tested form may be a part): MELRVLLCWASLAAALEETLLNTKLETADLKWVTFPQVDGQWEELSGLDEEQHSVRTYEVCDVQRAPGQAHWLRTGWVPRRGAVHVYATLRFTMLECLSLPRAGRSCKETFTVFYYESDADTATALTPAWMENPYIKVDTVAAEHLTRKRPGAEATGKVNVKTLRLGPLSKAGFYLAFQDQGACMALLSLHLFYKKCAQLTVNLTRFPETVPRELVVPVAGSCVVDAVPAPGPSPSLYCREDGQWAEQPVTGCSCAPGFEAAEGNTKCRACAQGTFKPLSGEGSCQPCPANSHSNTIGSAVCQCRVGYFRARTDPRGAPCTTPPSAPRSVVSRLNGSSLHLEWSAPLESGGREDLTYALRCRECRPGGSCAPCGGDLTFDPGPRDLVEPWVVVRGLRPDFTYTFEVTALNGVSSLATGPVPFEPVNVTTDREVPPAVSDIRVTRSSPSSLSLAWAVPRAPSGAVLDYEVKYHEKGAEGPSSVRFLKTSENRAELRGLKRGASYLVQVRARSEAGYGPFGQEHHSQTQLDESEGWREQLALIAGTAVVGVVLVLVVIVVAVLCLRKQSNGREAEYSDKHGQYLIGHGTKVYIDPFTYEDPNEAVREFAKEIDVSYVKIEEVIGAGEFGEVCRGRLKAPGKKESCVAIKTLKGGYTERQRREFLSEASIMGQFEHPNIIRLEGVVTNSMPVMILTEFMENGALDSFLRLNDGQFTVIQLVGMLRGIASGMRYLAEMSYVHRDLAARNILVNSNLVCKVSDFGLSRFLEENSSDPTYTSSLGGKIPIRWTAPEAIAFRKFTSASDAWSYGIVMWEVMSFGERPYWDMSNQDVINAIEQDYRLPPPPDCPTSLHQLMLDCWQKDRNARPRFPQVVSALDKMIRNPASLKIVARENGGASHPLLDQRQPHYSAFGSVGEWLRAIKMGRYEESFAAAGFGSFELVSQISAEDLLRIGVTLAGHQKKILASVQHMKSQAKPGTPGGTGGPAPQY
# Calb biofilm kill: kills Candida albicans biofilms; C. albicans biofilm + clotrimazole, Alamar Blue; AID 834; inhibition, % at 6 µM; 0.14% of 85,000 active;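 active = inhibition above 20%; inactive = inhibition below 20%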;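 also: preformed 24 hr biofilms exposed to compound for 48 hr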
# ERb coact inh: blocks coactivator binding to human estrogen receptor beta. TR-FRET ER-beta LBD / SRC1-Cy5 peptide binding; receptor agonist-loaded with 1 µM estradiol. AID 633. inhibition, % at 25.6 µM. Q92731. 1.3% of 86,000 active;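 active = compounds whose percent inhibition of the receptor-coactivator binding signal exceeds about 50% in the single-dose screen, limit read from the data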
# MT1-MMP txn act: activates MT1-MMP transcription. HT1080 MT1-MMP promoter luciferase reporter, luminescence, overnight; stronger effect = higher value. AID 750. 0.16% of 86,000 active. activation factor at 10 µM;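 active = activation factor of at least 2 for MT1-MMP transcription at 10 µM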
# ERa coact pot: ER-alpha (human) coactivator binding potentiation; P03372; TR-FRET ERalpha-LBD/SRC-Cy5 coactivator binding, 2 h; 100 = basal binding, no effect; coactivator binding (% of control), % at 25.6 µM; 1.3% of 86,000 active; AID 639; in the data active = activity above about 200%;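 also: binding measured in presence of low estradiol as agonist stimulus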
# ERa coact inh: blocks coactivator binding to human estrogen receptor alpha | TR-FRET ER-alpha LBD / SRC-1 peptide, estradiol-bound | AID 629 | P03372 | 1.7% of 86,000 active | inhibition, % at 25.6 µM; in the data active = inhibition above about 50%
# Numbers stand for hits; - = inactive; . = not tested or not shown; [ ] = another dose, or the depositor's remark.
SMILES,EphB4 ephrin blk,Calb biofilm kill,ERb coact inh,MT1-MMP txn act,ERa coact pot,ERa coact inh
O=C(CCc1c[nH]c2ccccc12)NCC1CCCO1 (stereo not drawn),-,-,-,-,-,-
Cc1ccc(-c2cc3nc(-c4ccccc4)cc(N4CCOCC4)n3n2)cc1,-,-,-,-,-,-
O=c1c2c3c(sc2nc2sc(C4CC4)nn12)CCCC3,-,-,-,2,234.2,-
CCOc1ccc(-c2nc(C#N)c(N3CCCCCC3)o2)cc1,-,21.0,-,-,-,-
N#Cc1nc(-c2ccc(OCc3ccc(Cl)cc3)cc2)oc1NCc1cccnc1,-,.,-,-,-,50.8
Cc1cc(C(=O)CSc2nnc(-c3ccccc3F)o2)c(C)n1Cc1cccs1,-,-,-,-,309.5,-
COc1ccccc1NC(=O)Nc1nnc(-c2ccco2)s1,-,.,.,.,.,.
CCCCNC(=O)c1ccc2nc(-c3ccco3)c(-c3ccco3)nc2c1,.,.,.,-,.,.
Nc1c(Cl)cc(Cl)cc1C(=O)OCC(=O)NC1CC1,-,-,55,-,-,-
COc1ccc(Cn2nnnc2C(c2ccccc2OC)N2CCC(C(N)=O)CC2)cc1 (stereo not drawn),-,-,64,-,-,-
C=CCNC(=O)Nc1ccc2oc(C)nc2c1,-,-,86[fluorescence artefact?],-,-,-
COc1cc(C(=S)N2CCCC2)cc(OC)c1O,-,-,-,-,-,63[fluorescence artefact?]
Cc1cccc(OCC(=O)Nc2ccc(N3CCN(S(C)(=O)=O)CC3)cc2)c1,-,-,-,-,-,-
c1ccc(-n2ncc3c(N4CCN(c5ccccn5)CC4)nc(N4CCOCC4)nc32)cc1,.,-,-,-,220[fluorescence artefact?],-
C=CCn1c(=O)c2ccccc2n2c(SCc3csc(-c4ccccc4)n3)nnc12,.,-,-,-,-,-
O=C(CSc1nnnn1-c1ccccc1)CSc1nnnn1-c1ccccc1,-,.,.,-,.,.
O=C(CSc1nnnn1-c1ccc2c(c1)OCCO2)OC1CCCCC1,-,-,-,-,212.5,-
O=C(CNC(=O)Cc1ccccc1)NCC(=O)OCC(=O)c1cccc2ccccc12,-,.,.,.,.,.
O=C1CCNc2cc3ccccc3cc21,-,-,78[fluorescence artefact?],-,-,82[fluorescence artefact?]
COC(=O)[C@@]1(Cc2ccc(OC)cc2)[C@H]2c3cc(C(=O)N(C)C)n(Cc4cc(F)c(F)c(F)c4)c3C[C@H]2CN1C(=O)c1ccccc1,.,.,.,-,.,.
Cc1ccc(Cn2c(=N)c(C(=O)NCc3ccco3)cc3c(=O)n4ccccc4nc32)cc1,-,-,56.4[fluorescence artefact?],-,-,83.1[fluorescence artefact?]
COC(=O)c1ccc(CN2[C@H](C(=O)OC)C[C@@]3(O)[C@@H](O)[C@@H](O)[C@@H](O)C[C@@H]23)cc1,.,.,.,-,.,.
COc1cccc(C(C(=O)NC2CCCCC2)N(CC2CCCO2)C(=O)CNC(=O)c2ccco2)c1 (stereo not drawn),-,-,-,-,-,-
CCc1ccccc1NC(=O)/C(=C/c1ccco1)c1ccccc1,-,67.2,-,-,-,-
COc1ccc(NC(=O)CSc2nnnn2-c2ccc(OC)cc2)cc1,-,-,-,-,-,-
SMILES,EphB4 ephrin blk,Calb biofilm kill,ERb coact inh,MT1-MMP txn act,ERa coact pot,ERa coact inh
CCOc1cc(C2c3c(oc4cc(C)c(Cl)cc4c3=O)C(=O)N2Cc2ccco2)ccc1O (stereo not drawn),-,-,-,-,-,83.9[fluorescence artefact?]
Cc1oc2c(cc(NS(=O)(=O)c3ccc4c5c(cccc35)C(=O)N4)c3ccccc32)c1C(=O)OC(C)C,-,-,57,-,-,93[fluorescence artefact?]
COCCCNc1nc2c([nH]1)c(=O)[nH]c(=O)n2C,-,-,52.2,-,-,-
COc1ccc(Cl)cc1NC(=O)c1ccoc1C,-,-,-,-,-,-
Clc1ccc(-c2nn3c(-c4ccncc4)nnc3s2)c(Cl)c1,.,-,-,-,330,-
COc1ccc(C(=O)COc2ccccc2N2C(=O)C3C4C=CC(C4)C3C2=O)cc1 (stereo not drawn),-,-,-,-,-,51[fluorescence artefact?]
CCCCCn1c(SCCN2CCOCC2)nc2c1c(=O)[nH]c(=O)n2C,-,-,-,-,-,-
Cc1noc(C)c1S(=O)(=O)N1CCC(C(=O)Nc2ccc(OC(F)(F)F)cc2)CC1,-,-,-,.,-,-
O=C(NCc1ccccc1)c1ccc2nc(-c3ccco3)c(-c3ccco3)nc2c1,-,-,97[fluorescence artefact?],-,-,93[fluorescence artefact?]
O=C1NCCCc2c1oc1ccc(O)cc21,-,-,-,-,-,-
Cc1cc(C)nc(NC2=NCCN2C(=O)Nc2ccc(Cl)c(Cl)c2)n1,-,-,-,.,970,-
C/C(N)=C(/C#N)C(=O)CSc1nnc(NC(C)C)s1,-,-,99[fluorescence artefact?],-,-,97[fluorescence artefact?]
COC(=O)c1ccc(C(/C=C/[C@@H](C)C(=O)NCc2ccc(C)o2)NC(=O)OCc2ccccc2)cc1 (stereo partly drawn),.,.,.,-,.,.
Cc1nc2ncnn2c(N2CCN(C(=O)Cc3cccs3)CC2)c1C,-,-,85[fluorescence artefact?],-,-,90[fluorescence artefact?]
N#Cc1ccccc1S(=O)(=O)N1CCN(c2ccc(S(=O)(=O)N3CCOCC3)cn2)CC1,-,-,-,-,-,-
O=C(NCSc1ccnc(SCNC(=O)c2ccccc2)n1)c1ccccc1,-,-,-,-,252,-
CCC1(COC(NC(=O)c2cccnc2)(C(F)(F)F)C(F)(F)F)COC1,-,-,-,-,-,-
COC(=O)c1ccc(C(NC(=O)c2ccco2)[C@]2(C)C[C@H]2C2CCCCC2)cc1 (stereo partly drawn),.,.,.,-,.,.
Cc1ccc2cc(CN(CC3CCCO3)C(=O)c3ccco3)c(=O)[nH]c2c1C (stereo not drawn),.,-,54.2,-,-,-
COCCCNC(=O)c1ccc2c(=O)n(Cc3ccc4c(c3)OCO4)c(=S)[nH]c2c1,-,-,-,-,-,57.6
CCCC(=O)NCCSC,.,-,-,-,-,-
CCN(CC)CC(=O)Nc1cc(C)c2c(=O)oc3ccccc3c2n1,.,-,-,-,-,-
CCOc1ccc2[nH]c(=O)c(CN(Cc3ccc(F)cc3)C(=O)N3CCCC3)cc2c1,-,-,-,-,331[fluorescence artefact?],-
CCOC(=O)C1=C(C)N(CCCC(=O)O)C(=O)NC1c1ccccc1OC(=O)c1ccc(I)cc1 (stereo not drawn),.,.,.,-,.,.
Cc1noc(C)c1COC(=O)c1cc2c(C)nn(-c3ccc(F)cc3)c2s1,.,-,59[fluorescence artefact?],-,-,74[fluorescence artefact?]
COc1cccc(N(C(C)=O)c2nc(C)cc(C)c2C#N)c1,-,-,93.9[fluorescence artefact?],-,-,-
C=CCn1c(SCCC)nc(O)cc1=O,-,-,-,-,-,-
COC(=O)C1=C(O)/C(=C\c2ccc(CNC(=O)C(=O)Nc3ccc(C)c(C)c3)o2)N=C1C,-,-,-,-,-,73.8
